Test results: the supplement of paper PMC12669032

What was measured:
Assay in all cases: growth AUC relative to DMSO control (median of replicates) (fraction); higher = more growth (less inhibition), active = hit call of the paper
Conditions in all cases: 20 µM; 24 h;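 active = AUC reduced over 20% with Padj below 0.05 in at least 2 of 3 replicates; inactive = otherwise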
Akkermansia muciniphila = system: Akkermansia muciniphila
Procedure, shortened: (§1)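 Gut bacterial monocultures were grown anaerobically at 37 °C in mGAM, starting at OD600 0.05, with 20 µM compound (1% DMSO) in round-bottom 96-well plates under pierced gas-permeable seals. OD600 was read hourly for 24 h. Area under the growth curve (minimum OD set to 0) was normalised to the plate median of DMSO controls, or to row and column medians on the industrial chemical plate. The value is the median of three biological replicates grown on separate days.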

Bacteroides caccae = system: Bacteroides caccae
Procedure, shortened: as §1

Bacteroides clarus = system: Bacteroides clarus
Procedure, shortened: as §1

Bacteroides dorei = system: Bacteroides dorei
Procedure, shortened: as §1

Bacteroides stercoris = system: Bacteroides stercoris
Procedure, shortened: as §1

[1] = system: Bacteroides thetaiotaomicron
Procedure, shortened: as §1

Bacteroides uniformis = system: Bacteroides uniformis
Procedure, shortened: as §1

[2] = system: Bifidobacterium longum subsp. longum
Procedure, shortened: as §1

Clostridium difficile = system: Clostridium difficile
Procedure, shortened: as §1

Collinsella aerofaciens = system: Collinsella aerofaciens
Procedure, shortened: as §1

Coprococcus comes = system: Coprococcus comes
Procedure, shortened: as §1

Escherichia coli ED1a = system: Escherichia coli ED1a
Procedure, shortened: as §1

Escherichia coli IAI1 = system: Escherichia coli IAI1
Procedure, shortened: as §1

Eubacterium rectale = system: Eubacterium rectale
Procedure, shortened: as §1

[3] = system: Fusobacterium nucleatum subsp. animalis
Procedure, shortened: as §1

Lactobacillus gasseri = system: Lactobacillus gasseri
Procedure, shortened: as §1

Lactobacillus paracasei = system: Lactobacillus paracasei
Procedure, shortened: as §1

Odoribacter splanchnicus = system: Odoribacter splanchnicus
Procedure, shortened: as §1

[4] = system: Parabacteroides distasonis
Procedure, shortened: as §1

Parabacteroides merdae = system: Parabacteroides merdae
Procedure, shortened: as §1

Measured: growth AUC

COP(=S)(OC)Oc1ccc([N+](=O)[O-])c(C)c1
inactive: Akkermansia muciniphila 0.998 | Bacteroides caccae 0.992 | Bacteroides clarus 0.968 | Bacteroides dorei 0.984 | Bacteroides stercoris 0.969 | [1] 0.99 | Bacteroides uniformis 0.97 | [2] 1.04 | Clostridium difficile 0.988 | Collinsella aerofaciens 0.952 | Coprococcus comes 0.982 | Escherichia coli ED1a 0.986 | Escherichia coli IAI1 0.979 | Eubacterium rectale 1.1 | [3] 0.994 | Lactobacillus gasseri 1.01 | Lactobacillus paracasei 1.01 | Odoribacter splanchnicus 0.962 | [4] 0.89 | Parabacteroides merdae 0.944

Cl.NC1=NCCN1Cc1ccc(Cl)nc1
inactive: Akkermansia muciniphila 1.03 | Bacteroides caccae 1.03 | Bacteroides clarus 1.02 | Bacteroides dorei 0.975 | Bacteroides stercoris 1.14 | [1] 1.04 | Bacteroides uniformis 1.01 | [2] 1.02 | Clostridium difficile 1.06 | Collinsella aerofaciens 1.03 | Coprococcus comes 1.13 | Escherichia coli ED1a 1.04 | Escherichia coli IAI1 1.03 | Eubacterium rectale 0.945 | [3] 1.06 | Lactobacillus gasseri 1.02 | Lactobacillus paracasei 1.06 | [4] 1.02 | Parabacteroides merdae 1.05
active: Odoribacter splanchnicus 0.507

O=[N+]([O-])c1ccccc1
inactive: Akkermansia muciniphila 1.11 | Bacteroides caccae 1.01 | Bacteroides clarus 1.02 | Bacteroides dorei 0.97 | Bacteroides stercoris 1.13 | [1] 1.03 | Bacteroides uniformis 1 | [2] 1.06 | Clostridium difficile 1.01 | Collinsella aerofaciens 0.951 | Coprococcus comes 1.03 | Escherichia coli ED1a 1.01 | Escherichia coli IAI1 1.01 | Eubacterium rectale 1.07 | [3] 1.07 | Lactobacillus gasseri 1 | Lactobacillus paracasei 0.994 | Odoribacter splanchnicus 1.08 | [4] 1.03 | Parabacteroides merdae 1.03

CCOP(=O)(OCC)OP(=O)(OCC)OCC
inactive: Akkermansia muciniphila 1.07 | Bacteroides caccae 0.988 | Bacteroides clarus 1 | Bacteroides dorei 0.956 | Bacteroides stercoris 0.932 | [1] 1.03 | Bacteroides uniformis 0.992 | [2] 1.02 | Clostridium difficile 1.03 | Collinsella aerofaciens 0.966 | Coprococcus comes 0.976 | Escherichia coli ED1a 0.982 | Escherichia coli IAI1 1.02 | Eubacterium rectale 1.19 | [3] 1.02 | Lactobacillus gasseri 0.954 | Lactobacillus paracasei 0.961 | Odoribacter splanchnicus 0.986 | [4] 0.946 | Parabacteroides merdae 0.919

COC(=O)Nc1nc2ccccc2[nH]1
inactive: Akkermansia muciniphila 0.927 | Bacteroides caccae 1.01 | Bacteroides clarus 0.991 | Bacteroides dorei 1.01 | Bacteroides stercoris 0.957 | [1] 1.04 | Bacteroides uniformis 0.988 | [2] 1.01 | Clostridium difficile 1.06 | Collinsella aerofaciens 1.03 | Coprococcus comes 1.05 | Escherichia coli ED1a 1.04 | Escherichia coli IAI1 1.01 | Eubacterium rectale 0.854 | [3] 1.03 | Lactobacillus gasseri 1.14 | Lactobacillus paracasei 0.862 | Odoribacter splanchnicus 0.997 | [4] 1.03 | Parabacteroides merdae 0.981

Cn1cc(-c2ccccc2)c(=O)c(-c2cccc(C(F)(F)F)c2)c1
inactive: Akkermansia muciniphila 0.9 | Bacteroides caccae 0.923 | Bacteroides clarus 0.999 | Bacteroides dorei 1.01 | Bacteroides stercoris 1.06 | [1] 0.967 | Bacteroides uniformis 0.977 | [2] 1.04 | Clostridium difficile 0.994 | Collinsella aerofaciens 0.939 | Coprococcus comes 1.02 | Escherichia coli ED1a 0.978 | Escherichia coli IAI1 0.968 | Eubacterium rectale 0.998 | [3] 0.907 | Lactobacillus gasseri 0.963 | Lactobacillus paracasei 0.983 | Odoribacter splanchnicus 0.974 | [4] 0.999 | Parabacteroides merdae 0.943

CC(C)OP(=O)(OC(C)C)SCc1ccccc1
inactive: Akkermansia muciniphila 1.12 | Bacteroides caccae 0.976 | Bacteroides clarus 0.99 | Bacteroides dorei 0.981 | Bacteroides stercoris 0.997 | [1] 0.964 | Bacteroides uniformis 0.968 | [2] 0.902 | Clostridium difficile 0.968 | Collinsella aerofaciens 1 | Coprococcus comes 1.03 | Escherichia coli ED1a 1.01 | Escherichia coli IAI1 0.984 | Eubacterium rectale 1.09 | [3] 1.01 | Lactobacillus gasseri 0.959 | Lactobacillus paracasei 1.01 | Odoribacter splanchnicus 1.05 | [4] 0.866 | Parabacteroides merdae 0.988

COP(=S)(OC)SCN1C(=O)c2ccccc2C1=O
inactive: Akkermansia muciniphila 0.901 | Bacteroides caccae 0.971 | Bacteroides clarus 0.966 | Bacteroides dorei 1 | Bacteroides stercoris 0.97 | [1] 0.978 | Bacteroides uniformis 0.975 | [2] 0.951 | Clostridium difficile 0.94 | Collinsella aerofaciens 0.965 | Coprococcus comes 1 | Escherichia coli ED1a 1 | Escherichia coli IAI1 0.991 | Eubacterium rectale 0.967 | [3] 0.947 | Lactobacillus gasseri 1.11 | Lactobacillus paracasei 0.986 | Odoribacter splanchnicus 0.968 | [4] 0.982 | Parabacteroides merdae 0.988
